Among the data in PMC8384837, “Expanding the binding specificity for RNA recognition by a PUF domain” are binding signal values, retold here.

Chain of PUM1 PUF domain R4-TPN (Q14671 828-1176 N971T/H972P/Q975N): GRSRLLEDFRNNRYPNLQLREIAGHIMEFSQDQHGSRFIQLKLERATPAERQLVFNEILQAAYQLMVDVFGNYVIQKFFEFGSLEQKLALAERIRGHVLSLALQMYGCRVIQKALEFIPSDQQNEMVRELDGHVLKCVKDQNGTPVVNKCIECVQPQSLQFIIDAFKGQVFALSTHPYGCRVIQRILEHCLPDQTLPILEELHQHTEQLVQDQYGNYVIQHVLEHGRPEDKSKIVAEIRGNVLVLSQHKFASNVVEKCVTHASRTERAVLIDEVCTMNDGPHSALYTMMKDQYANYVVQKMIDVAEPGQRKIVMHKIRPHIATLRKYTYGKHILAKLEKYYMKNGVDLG

This assay deals with PUM1 PUF domain R4-TPN (Homo sapiens, UniProt Q14671 828-1176, N971T;H972P;Q975N). In words: yeast three-hybrid, YBZ-1, SC-Leu-His + 0.5 mM 3-AT, 4 days. The settings on record: tags: N-Gal4 AD-HA kept; label: inside an RPR1-promoter hybrid RNA with tandem MS2 sites; ssRNA. Summed up:
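Pumilio-1 PUF domain libraries, randomized at the three base-contacting residues of each repeat, were co-expressed with matching RNA elements from a centromeric plasmid in strain YBZ-1, which carries a LexA–MS2 coat fusion and a HIS3 reporter. Transformants grew for four days on SC-Leu (input) or on SC-Leu-His + 0.5 mM 3-AT (selection), and the repeat regions were PCR-amplified and Illumina-sequenced. The interaction score is the log change in variant frequency from input to selection. That logarithm is base 2, with a pseudocount of 1 where a variant was absent.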
As to “GGCUAGAACUAGUGGAUCCCCCGGCGCCCGGCGGCUCGAGCCCGGGUAAGUGUACAUAGUCUGCAUGCCGCCGGGCGCCAUGCCUGCAGGUCGACUCUAGAAAACAUG”, the binding signal is 4.27 log2 enrichment (interaction score).
Regarding “GGCUAGAACUAGUGGAUCCCCCGGCGCCCGGCGGCUCGAGCCCGGGUAAGUGUAAAUAGUCUGCAUGCCGCCGGGCGCCAUGCCUGCAGGUCGACUCUAGAAAACAUG”, the binding signal was 5.21 log2 enrichment (interaction score).
For “GGCUAGAACUAGUGGAUCCCCCGGCGCCCGGCGGCUCGAGCCCGGGUAAGUGUAUAUAGUCUGCAUGCCGCCGGGCGCCAUGCCUGCAGGUCGACUCUAGAAAACAUG” the value was 3.42 log2 enrichment (interaction score).
